Measurements taken from PubChem BioAssay (NCI).
Compounds without any hit were thinned out: in the full panel of roughly 83,000, 20% have a hit.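 Cells were grown in 96-well plates and exposed to the test compound at a single concentration for 48 hours; results are reported as percent growth, with values below 10 considered active.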 A number with no mark means an inactive call. Activity calls are given as the source filed them.

Each compound was assayed on MDA-MB-468 breast (assay: NCI-60 one-dose screen, 48 h (100 = growth as untreated, 0 = no growth, -100 = all killed)). Settings: 10 µM unless noted.

Q: CC(C)=CC/C=C(/C)[C@H]1CC[C@]2(C)[C@@H]1CC[C@@H]1[C@@]3(C)CC/C(=N/O)C(C)(C)[C@@H]3CC[C@]12C was tested. Which growth did it give?
A: Its growth is 47.7% [100 µM].

Q: CC(=O)/C(=C/c1cccc(Cl)c1)C(=O)c1ccccc1 was tested. Which growth did it give?
A: Its growth is 99.2%.

Q: O=C1C2CC=CCC2C(=O)N1CNc1ccc(Cl)cc1 (stereo unspecified) was tested. Which growth did it give?
A: Its growth is 91%.

Q: For CC(=O)O[C@]1(C(C)=O)CCC2C3C[C@H](C)C4=CC(=O)CC[C@]4(C)C3CC[C@@]21C (stereo partly specified), which growth is on record?
A: Its growth is 86.4%.

Q: With NC(=S)N1N=C(c2ccc(Cl)cc2)CC1c1cc2ccccc2[nH]c1=O (stereo unspecified) as the compound, how does the growth read?
A: Its growth is 111%.

Q: How did the growth turn out when O=C1Nc2ccccc2/C1=C/c1cn(CCCn2c3ccccc3c(=O)c3ccccc32)c2ccccc12 was run?
A: Its growth is 96.4%.

Q: COc1cc(NC(=O)Nc2cccc(-c3cc(=O)c4c(OC)c(OC)c(OC)cc4o3)c2)cc(OC)c1OC was tested. Which growth did it give?
A: Its growth is 40.4%.

Q: Which growth does the source give for COc1cc2nc(N3CCCC3)nc(Nc3ccccc3)c2cc1OC here?
A: The growth was -38.2% (active).

Q: For CCCCC/C(C)=N\NC(N)=S, which growth is on record?
A: The growth was -6.78% (active).

Q: Which growth does the source give for CC(=O)Oc1c(C)c(OC(C)=O)c2c(c1C(C)=O)OC1CC(=O)C(C(C)=O)=C(O)C21C (stereo unspecified) here?
A: Its growth is 90.1%.

Q: CN(C)CC1C(=O)O[C@H]2[C@H]1CC/C(COC(=O)c1cc3ccccc3[nH]1)=C\CC[C@@]1(C)O[C@@H]21 (stereo partly specified) was tested. Which growth did it give?
A: The growth was -59.8% (active).

Q: For COc1cc(OC)c2sc(-c3ccc(-n4cncc4-c4ccc(N)cc4)cc3)nc2c1, which growth is on record?
A: Its growth is 67.3%.

Q: For CC(=O)Nc1ccc(S(=O)(=O)Nc2cccc(-c3nc(-c4ccc(NC(=O)c5cccnc5)cc4Cl)no3)c2)cc1, which growth is on record?
A: Its growth is 18.4%.

Q: With O=C1C2=C(C(=O)c3c(O)ccc(O)c31)N(c1ccc(N3CCOCC3)nc1)Cc1ccccc1O2 as the compound, how does the growth read?
A: Its growth is -60.8% (active).

Q: With CC[C@H](Nc1ncnc2nc[nH]c12)c1nc2cccc(F)c2c(=O)n1-c1ccccc1 as the compound, how does the growth read?
A: Its growth is 3.98% (active).

Q: Which growth does the source give for Cc1ccccc1NC(=O)NC(CC(N)=O)c1ccc2c(c1)nc(-c1cccc(Oc3ccc(C(C)(C)C)cc3)c1)n2CCCN1CCCCC1C (stereo unspecified) here?
A: Its growth is -78.8% (active).

Q: With OC(CN1CCCC2CCCCC21)c1cc2ccccc2c2ccccc12 (stereo unspecified) as the compound, how does the growth read?
A: Its growth is -24.4% (active).

Q: With COc1ccc(/C=C(/C(=O)c2ccc(Cl)cc2)C(=O)C(F)(F)F)cc1 as the compound, how does the growth read?
A: The growth was 99.7%.

Q: Which growth does the source give for Nc1nc(-c2ccccc2Cl)cc(-c2ccc(Cl)cc2Cl)n1 here?
A: Its growth is 18.6%.

Q: How did the growth turn out when c1ccc(C(NC2CC3CCC2C3)c2ccccc2)cc1 (stereo unspecified) was run?
A: Its growth is 96.8%.

Q: How did the growth turn out when CCCCc1nc(Cl)c(CO)n1Cc1ccc(-c2ccccc2-c2nn[nH]n2)cc1 was run?
A: The growth was 96.4%.

Q: With O=C(CCCn1c(=O)c2sc3ccccc3c2n2nnc(-c3ccccc3)c12)NCCc1cnc[nH]1 as the compound, how does the growth read?
A: The growth was -42.1% (active).

Q: COc1cc(/C(Cl)=C/C=C/C(=O)c2c(C)[n+]([O-])c3ccc(Cl)cc3[n+]2[O-])cc(OC)c1OC was tested. Which growth did it give?
A: The growth was -11.2% (active).

Q: With Oc1nc(NCc2ccccc2)sc1/C=C1\C=Nc2ncccc21 as the compound, how does the growth read?
A: The growth was 58.4%.

Q: For [O-][n+]1c(Cl)cc(Cl)c2ccccc21, which growth is on record?
A: Its growth is 123%.

Q: For O=[N+]([O-])c1cc(-c2ccccc2)c(O)c([N+](=O)[O-])c1, which growth is on record?
A: The growth was 71.5%.

Q: How did the growth turn out when CCC1OC(OC)C=CC1=O (stereo unspecified) was run?
A: The growth was 100%.

Q: How did the growth turn out when CCNC(=O)Oc1ccc[nH]c1=O was run?
A: The growth was 86.9%.

Q: Which growth does the source give for COc1ccc(-c2cc(Nc3ccnc(N4CCOCC4)n3)on2)cc1 here?
A: The growth was 24.8%.

Q: With Cc1cccc(NC(=O)N/C(N)=N/c2nc(C)c(C)s2)c1 as the compound, how does the growth read?
A: Its growth is 14%.

Q: How did the growth turn out when c1ccc(Nc2nc(Nc3ccccc3)nc(Nc3ccccc3)n2)cc1 was run?
A: Its growth is 93.8%.

Q: With O=S(=O)(NCCNc1nccc(-c2c(-c3cccc(F)c3)nc3occn23)n1)c1cccc2ccccc12 as the compound, how does the growth read?
A: Its growth is 35.2%.

Q: With COc1cc(C(=O)/C=C/c2c(-c3ccc(F)cc3)nc3sccn23)cc(OC)c1OC as the compound, how does the growth read?
A: The growth was 12.8%.

Q: Which growth does the source give for C=C(C)[C@@H]1CC[C@]2(C(=O)O)CC[C@]3(C)[C@H](CC[C@@H]4[C@@]5(C)C[C@@H](CC#Cc6ccccc6C)C(=O)C(C)(C)[C@@H]5CC[C@]43C)[C@@H]12 here?
A: The growth was 17.2%.

Q: With CC(=O)OC[C@]12CC[C@@H](C(=O)CBr)[C@@H]1[C@H]1CC[C@@H]3[C@@]4(C)CCCNC(C)(C)[C@@H]4CC[C@@]3(C)[C@]1(C)CC2 as the compound, how does the growth read?
A: The growth was -67.7% [100 µM] (active).

Q: For Oc1cccc(Nc2nccc(-c3ccc4ccccc4c3)n2)c1, which growth is on record?
A: The growth was 15.6%.
